# Measurements published in article PMC4552634, “A New Set of Chemical Starting Points with Plasmodium falciparum Transmission-Blocking Potential for Antimalarial Drug Discovery” (PLoS ONE, 2015).
# Out of some 13,000 compounds screened, about 3,200 (25%) showed an effect of 50% or more. The list shows a part of the results.
# Tested on: P. falciparum stage V gametocytes
# Set-up: BacTiter-Glo ATP luminescence viability of purified stage V gametocytes in 384-well plates, per cent inhibition versus DMSO
# Conditions: 48 h, 5 µM; inhibitor
row,SMILES,% Inhibition [%]
1,CCCCNC[C@@H](O)[C@H](Cc1ccccc1)NC(=O)c1cc(NCC)cc(N2CCCCS2(=O)=O)c1 [TCMDC-135177],4.465
2,C=CCOc1ccccc1CNCC(O)c1cccc(C(F)(F)F)c1 (stereo not shown) [TCMDC-140394],31.37
3,COc1cc(Cc2cnc(N)nc2N)ccc1OCC(=O)Nc1ccc(C)cc1 [TCMDC-138679],5.317
4,CC(C)NCc1ccc(-c2ccc(NC(=O)c3ccc(C#N)cc3)cc2)cc1 [TCMDC-132589],83.96
5,COc1ccc(CN2C(=S)N(Cc3ccccc3)C(=O)C2CC(=O)Nc2ccccc2)cc1OC (stereo not drawn) [TCMDC-123874],33.25
6,O=C(/C=C/c1ccc(Cl)c(Cl)c1)NCCCCCN1CCCN(C(=S)Nc2cccc(Cl)c2)CC1 [TCMDC-135894],9.594
7,NC(N)=NC(=O)Nc1cc(F)c(Cl)c(Br)c1 [TCMDC-137510],-16.64
8,CCn1c(-c2nonc2N)nc2c(-c3cc4ccccc4s3)ncc(C(=O)N3CCC(N)C3)c21 (stereo not drawn) [TCMDC-135281],101.1
9,O=C(NCc1ccc(Cl)c(Cl)c1)c1cccc(C2CCCN(Cc3ccc4nc[nH]c4c3)C2)c1 (stereo not shown) [TCMDC-133067],-29.33
10,O=C(Nc1ccc(F)cc1)NC1CCN(c2ccnc3ccccc23)C1 (stereo not shown) [TCMDC-133577],52.59
11,N=C1SC(=Cc2cn[nH]c2-c2ccc(F)cc2)C(=O)N1c1nccs1 [TCMDC-123515],2.084
12,CN1CCN(CCCCCNc2c3ccccc3nc3ccccc23)CC1 [TCMDC-137541],96.5
13,Cc1ccc(N/C(N)=N/c2ncccc2OCc2c(F)cccc2Cl)cc1 [TCMDC-138944],83.96
14,CCc1ccc(O)c(-c2cc(C(=O)Nc3ccc(OC)c(Cl)c3)[nH]n2)c1 [TCMDC-125072],5.954
15,CC1CN(Cc2ccc(-c3ccc(-c4nc5ccccc5[nH]4)cc3)cc2)CC(C)O1.O=C(O)C(F)(F)F (stereo not shown) [TCMDC-133828],-35.16
16,CNCCNCc1ccc(-c2cccc(-c3nc4ccc(F)cc4[nH]3)c2)cc1 [TCMDC-132836],79.45
17,CC(C)(C)c1ccc(CN(C[C@@H](O)CNS(=O)(=O)c2cc(Cl)cc(Cl)c2)C(C)(C)C)cc1 [TCMDC-135386],-63.29
18,COc1ccc(NC(=O)[C@H](Cc2ccccc2)Nc2nc(NCCN3CCCC3)ncc2C)cc1 [TCMDC-134860],27.32
19,COc1cccc(C(=O)N2CCOC(CCN3CCC(c4ccccc4)CC3)(c3ccc(Cl)c(Cl)c3)C2)c1 (stereo not shown) [TCMDC-135336],-36.5
20,Cc1cccnc1CNc1nccc2c(C)c(C)[nH]c12 [TCMDC-134148],-85.57
21,CCN(CC)CCN(Cc1ccc(-c2ccc(C(F)(F)F)cc2)cc1)C(=O)Cn1c(CCc2c(F)ccc(F)c2F)nc(=O)c2ccccc21 [TCMDC-140953],67.68
22,CC(=O)N1Cc2ccccc2C1=O [TCMDC-131706],7.417
23,CCCCOc1ccccc1C(=O)NCc1csc(-c2ccccc2)n1 [TCMDC-124914],34.72

row,SMILES,% Inhibition [%]
1,O=C(Nc1ccc(O)c(-c2nc3ccccc3[nH]2)c1)c1ccc([N+](=O)[O-])cc1 [TCMDC-124222],-7.746
2,COc1cccc(Nc2nc(C)cc(NCc3ccc(-n4ccnc4)cc3)n2)c1 [TCMDC-133450],43.61
3,CCC(CC)C(CC(=O)NC(C)(C)CCc1ccccc1OC)Nc1ccc(C#N)c2ccccc12 (stereo not shown) [TCMDC-132308],3.423
4,Cc1c(Cn2ncc(N3CCC(N)CC3)c(Cl)c2=O)cccc1NC(=O)Nc1ccc(-c2ccccc2)cc1 [TCMDC-141931],109.1
5,O=C(/C=C/c1ccc(Cl)c(Cl)c1)NCCCCCN1CCC(NC(=S)Nc2ccc(Cl)cc2Cl)CC1 [TCMDC-135902],24.59
6,CCC[C@@H]([C@@H](CC1CCCCC1)C(=O)N[C@@H](CCOC(=O)NCC)C(=O)Nc1nccs1)N(O)C=O [TCMDC-138145],41.2
7,CC(=O)Nc1cccc(CNCc2ccc(-c3cnc(N4CCCC(C)(C)C4)nc3)cc2)c1 [TCMDC-133549],-38.45
8,CCc1ccc(C2CCN(CCCCNC(=O)c3ccc(NC(=O)c4ccc(Cl)cc4)cc3)CC2)c(OCC(=O)OC)c1 [TCMDC-138707],40.9
9,Cn1cnc(CCNC(=O)c2cccc(-c3csc(-c4nc5ccccc5[nH]4)c3)c2)c1 [TCMDC-132501],74.26
10,CS(=O)(=O)NCCCNCc1ccc(-c2ccc(-c3nc4ccc(F)cc4[nH]3)s2)cc1 [TCMDC-133084],18.31
11,CNC(=O)C(C)N(c1ccc(Cl)cc1)c1nc(C(C)(C)C)cs1 (stereo not shown) [TCMDC-125380],52.18
12,O=C(Nc1c(F)cccc1F)c1cccc(-c2nn3ccccc3c2-c2ccnc(Nc3cccc(-c4cnco4)c3)n2)c1 [TCMDC-135743],-41.11
13,CCOc1cc(C)ccc1C1CCN(CCCCNC(=O)c2ccc(NC(=O)c3cc(Cl)cc(Cl)c3)cc2)CC1 [TCMDC-138620],9.848
14,CCc1cn(C)c2c(N3CCCC3=O)cc(C(=O)N[C@@H](Cc3ccccc3)[C@H](O)CNC3CCCCC3)cc12 [TCMDC-135198],56.93
15,CCOc1ccccc1NC(=O)Nc1ccc2c(c1)CCN(C1CCC1)CC2 [TCMDC-135951],31.77
16,CS(=O)(=O)Nc1ccc(-c2cnc3[nH]cc(-c4ccc(C(=O)O)cc4)c3c2)cc1 [TCMDC-136306],30.86
17,c1ccc(CN2CCN(CCCCNc3c4ccccc4nc4ccccc34)CC2)cc1 [TCMDC-138009],101.2
18,CCC(C)CN1CCC(N(C)c2cc(NC(=O)c3ccc(F)cc3)ccn2)CC1 (stereo not shown) [TCMDC-134951],19.56
19,Cc1ccc2c(C3=CCN(CCCCC4(C)C(=O)Nc5ccccc54)CC3)c(C)[nH]c2c1 (stereo not shown) [TCMDC-141006],-63.83
20,CN1CCC(N(Cc2ccc(N3CCN(Cc4c[nH]c5ccc(Cl)cc45)CC3)nc2)C2CC2)CC1 [TCMDC-125090],56.06
21,CCOc1cc(C)ccc1C1CCN(CCCCNC(=O)c2cccc(-c3ccc(C(F)(F)F)cc3)c2)CC1 [TCMDC-138534],29.59
22,Cc1ccc2c(OCCN3CCC(Cc4cc5c(cc4F)OCC(=O)N5)CC3)cc(F)cc2n1 [TCMDC-141447],-8.259
23,COc1cccc(C2CCN(CCN3CCC(NC(=O)c4ccc(-c5ccc(C#N)cc5)cc4)CC3)CC2)c1 [TCMDC-138860],-1.987

row,SMILES,% Inhibition [%]
1,COc1cc2nc(N3CCC(c4ccccc4)CC3)nc(NCc3ccc(=O)[nH]c3)c2cc1OC [TCMDC-136497],-1.844
2,Cc1ccc(NC(=O)NC2CCN(CCCCCNC(=O)/C=C/c3ccc(Cl)c(Cl)c3)CC2)cc1C [TCMDC-135708],-56.47
3,CC(C)(C)c1ccc(-c2nc3c(ccc4nc(N)nc(N)c43)[nH]2)cc1 [TCMDC-137984],112.2
4,Cc1noc(-c2ccccc2)c1NC(=O)NC1CCN(CCCCCNC(=O)/C=C/c2ccc(Cl)c(Cl)c2)CC1 [TCMDC-135890],-22.75
5,COc1cccc2cc(C(=O)N[C@@H](CC(C)C)C(=O)N[C@H](/C=N/NC(=O)Cc3cccnc3)CCc3ccccc3)oc12 [TCMDC-135634],-9.897
6,COc1ccccc1/C=C/C(=O)NCCC1CCN(CCCCCNC(=O)/C=C/c2ccc(Cl)c(Cl)c2)CC1 [TCMDC-139999],48.92
7,COCCNCc1ccc(-c2ccc(CNC3CCN(Cc4ccccc4)CC3)cc2)cc1 [TCMDC-140490],23.65
8,CO/C(=C\C=C\c1cc2cc(Cl)c(Cl)cc2[nH]1)C(=O)NC1CCN(CCNc2ccccc2)CC1 [TCMDC-139535],-22.32
9,Cc1cccc2[nH]c(-c3ccc(-c4ccc(NC(=O)Nc5ccsc5)cc4)cc3)nc12 [TCMDC-133215],-35.23
10,CCC[C@@H]([C@@H](CC(C)C)C(=O)N[C@H](C(=O)Nc1nccs1)C(C)(C)SCCNC(=O)OCC)N(O)C=O [TCMDC-137761],30.89
11,COc1ccc(CN2CCCN(Cc3cccc(NC(=O)c4ccc(-c5ccccc5)cc4)c3)CC2)cc1 [TCMDC-141839],80.31
12,CCCCCCn1c(Sc2ccc(C#N)c([N+](=O)[O-])c2)nnc1-c1ccc(N(C)C)cc1 [TCMDC-135618],23.6
13,COc1cc(C)c(NC(=O)c2cccc3c(=O)c(C)c(-c4ccccc4)oc23)cc1OC [TCMDC-125261],-26.52
14,COc1ccccc1C1CCN(Cc2csc(NC(=O)c3ccc(-c4ccc(C(F)(F)F)cc4)cc3)n2)CC1 [TCMDC-138781],-44.16
15,CC(C)NCc1ccc(-c2ccc(NC(=O)c3cccc(C#N)c3)cc2)cc1 [TCMDC-132595],51.63
16,CO/C(=C\C=C\c1cc2cc(Cl)c(Cl)cc2[nH]1)C(=O)N[C@H]1CN2CCC1CC2 [TCMDC-139095],-57.18
17,CN1CCCN(Cc2ccc(-c3ccc(NC(=O)c4ccc(C#N)cc4)cc3)cc2)CC1 [TCMDC-132588],15.04
18,CC(C)CCNC(=O)c1cc(C(=O)c2cc(F)ccc2O)cn(CCC(C)C)c1=O [TCMDC-124499],0.8137
19,O=C(/C=C/c1ccc(Cl)c(Cl)c1)NCCCCCN1CCCN(C(=O)Nc2ccc(Cl)cc2)CC1 [TCMDC-135748],-7.449
20,NC(=O)c1ccccc1Nc1nc(Nc2cccc(N3CCN(CCO)CC3)c2)ncc1Cl [TCMDC-134114],94.95
21,CCc1c(CCNCC/C=C/CCNCCc2ccc(OC)c(OC)c2CC)ccc(OC)c1OC [TCMDC-132062],100.4
